Read-out in assay [1]: Collagen I, COL1A1 (gene 1277)
Briefly: BSK_hDFCGF_CollagenI: BioMAP Diversity Plus: hDFCGF Assay for Collagen I Biomarker Activity (AID 2284250). The note with it: primary human foreskin fibroblasts. The method in brief:
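Human skin primary fibroblasts dosed with test chemical, harvested at 24 h, Collagen I quantified by ELISA; parallel SRB staining (0.1% SRB after 10% TCA fixation, 560 nm) tracked cytotoxicity.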

Read-out in assay [2]: Plasminogen activator inhibitor-1 (PAI1), SERPINE1 (gene 5054)
Briefly: BSK_KF3CT_PAI1: BioMAP Diversity Plus: KF3CT Assay for Plasminogen activator inhibitor-1 (PAI1) Biomarker Activity (AID 2284252). The note with it: primary human keratinocytes with fibroblasts. The method in brief: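 ELISA read-out of PAI-1 taken 24 h after chemical treatment of a human skin primary co-culture of keratinocytes and foreskin fibroblasts. Increases over DMSO-treated wells defined activity.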

Read-out in assay [3]: Monocyte Chemoattractant Protein-1 (MCP1), CCL2 (gene 6347)
Nature of the assay: BSK_IMphg_MCP1: BioMAP Diversity Plus: IMphg Assay for Monocyte Chemoattractant Protein-1 (MCP1) Biomarker Activity (AID 2284253). The note with it: primary human endothelial cells with macrophages. The method in brief:
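Human venular endothelial cells co-cultured with macrophages; MCP-1 measured by ELISA 24 hours post-dose and fitted against DMSO. Cytotoxicity monitored by SRB total-protein staining in parallel cultures.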

Read-out in assay [4]: Interleukin-8 (IL8), CXCL8 (gene 3576)
Nature of the assay: BSK_KF3CT_IL8: BioMAP Diversity Plus: KF3CT Assay for Interleukin-8 (IL8) Biomarker Activity (AID 2284254). The note with it: primary human keratinocytes with fibroblasts. A digest of the protocol:
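Chemicals were added to co-cultured human keratinocytes and foreskin fibroblasts, incubated 24 h, then IL-8 was quantified by ELISA. Cytotoxicity was tracked by sulforhodamine B total-protein staining in parallel cultures.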

Read-out in assay [5]: Macrophage Inflammatory Protein-1 Alpha (MIP1a), CCL3 (gene 6348)
Nature of the assay: BSK_IMphg_MIP1a: BioMAP Diversity Plus: IMphg Assay for Macrophage Inflammatory Protein-1 Alpha (MIP1a) Biomarker Activity (AID 2284255). Conditions: primary human endothelial cells with macrophages. The method in brief:
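Co-culture of human venular endothelial cells and macrophages exposed to compounds for 24 h; MIP-1a measured by ELISA relative to DMSO. Cytotoxicity assessed in parallel cultures by sulforhodamine B total-protein staining at 560 nm.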

Read-out in assay [6]: Plasminogen activator inhibitor-1 (PAI1), SERPINE1 (gene 5054)
Nature of the assay: BSK_MyoF_PAI1: BioMAP Diversity Plus: MyoF Assay for Plasminogen activator inhibitor-1 (PAI1) Biomarker Activity (AID 2284256).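 As to outcome: PAI-1 protein level measured by ELISA in fibroblast cultures; PAI-1 read 24 h after compound addition.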 Conditions: primary human lung fibroblasts. A digest of the protocol: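 Primary human lung fibroblasts are dosed and incubated 24 h. PAI-1 is then measured by ELISA, while parallel cultures undergo SRB staining for overt cytotoxicity. Increases over DMSO define activity.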

Read-out in a further assay: CD69, CD69 (gene 969)
Briefly: BSK_IMphg_CD69: BioMAP Diversity Plus: IMphg Assay for CD69 Biomarker Activity (AID 2284257). Conditions: primary human endothelial cells with macrophages. A digest of the protocol:
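Human venular endothelial cells co-cultured with macrophages; CD69 quantified by ELISA 24 h after compound addition. Activity fitted in the positive direction relative to DMSO baseline; cytotoxicity tracked in parallel cultures via SRB total-protein staining.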

Read-out in assay [7]: Eotaxin 3, CCL26 (gene 10344)
Briefly: BSK_BF4T_Eotaxin3: BioMAP Diversity Plus: BF4T Assay for Eotaxin 3 Biomarker Activity (AID 2284258). The note with it: primary human bronchial epithelial cells with fibroblasts. A digest of the protocol: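 Co-culture of human bronchial epithelial cells and dermal fibroblasts, exposed to chemicals for 24 h versus DMSO. Eotaxin-3 quantified by ELISA; cytotoxicity checked in parallel cultures by sulforhodamine B total-protein staining.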

Read-out in assay [8]: Monocyte Chemoattractant Protein-1 (MCP1), CCL2 (gene 6347)
Nature of the assay: BSK_BF4T_MCP1: BioMAP Diversity Plus: BF4T Assay for Monocyte Chemoattractant Protein-1 (MCP1) Biomarker Activity (AID 2284259). The note with it: primary human bronchial epithelial cells with fibroblasts. The method in brief: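 Co-culture of bronchial epithelial cells and dermal fibroblasts dosed with chemical; MCP-1 measured by ELISA 24 h later. Activity fitted in positive direction versus DMSO; cytotoxicity checked by SRB staining in parallel cultures.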

Read-out in assay [9]: Intercellular Adhesion Molecule 1 (ICAM1), ICAM1 (gene 3383)
Briefly: BSK_BF4T_ICAM1: BioMAP Diversity Plus: BF4T Assay for Intercellular Adhesion Molecule 1 (ICAM1) Biomarker Activity (AID 2284260). Conditions: primary human bronchial epithelial cells with fibroblasts. The method in brief:
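Co-culture of human bronchial epithelial cells and dermal fibroblasts exposed 24 h to chemical; cell-surface ICAM-1 quantified by ELISA. Parallel SRB total-protein staining assessed cytotoxicity; activity fitted relative to DMSO.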

Read-out in assay [10]: Interleukin-8 (IL8), CXCL8 (gene 3576)
Nature of the assay: BSK_MyoF_IL8: BioMAP Diversity Plus: MyoF Assay for Interleukin-8 (IL8) Biomarker Activity (AID 2284261). The note with it: primary human lung fibroblasts. The method in brief:
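IL-8 levels were measured by ELISA in human lung fibroblasts harvested 24 h after compound addition. Responses were analysed as gain of signal over the DMSO baseline.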

Read-out in another assay: CD90, THY1 (gene 7070)
Briefly: BSK_BF4T_CD90: BioMAP Diversity Plus: BF4T Assay for CD90 Biomarker Activity (AID 2284262). The note with it: primary human bronchial epithelial cells with fibroblasts. A digest of the protocol:
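Co-culture of human bronchial epithelial cells and dermal fibroblasts, 24 h compound exposure. Cell-surface CD90 measured by ELISA relative to DMSO; parallel SRB total-protein staining for cytotoxicity.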

Read-out in assay [11]: Interleukin-8 (IL8), CXCL8 (gene 3576)
Nature of the assay: BSK_BF4T_IL8: BioMAP Diversity Plus: BF4T Assay for Interleukin-8 (IL8) Biomarker Activity (AID 2284263). The note with it: primary human bronchial epithelial cells with fibroblasts. The method in brief:
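Human bronchial epithelial cells with dermal fibroblasts co-culture; IL-8 measured by ELISA 24 hours after dosing, fitted vs DMSO. Cytotoxicity tracked in parallel cultures by SRB total-protein staining.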

Read-out in assay [12]: Interleukin-1 alpha (IL1a), IL1A (gene 3552)
Briefly: BSK_BF4T_IL1a: BioMAP Diversity Plus: BF4T Assay for Interleukin-1 alpha (IL1a) Biomarker Activity (AID 2284264). Conditions: primary human bronchial epithelial cells with fibroblasts. A digest of the protocol:
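Human bronchial epithelial cells co-cultured with dermal fibroblasts, dosed and read at 24 h. Secreted/surface IL-1α quantified by ELISA; gain-of-signal fitted relative to DMSO baseline. Parallel SRB total-protein staining tracked cytotoxicity.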

Read-out in a further assay: Decorin, DCN (gene 1634)
Briefly: BSK_MyoF_Decorin: BioMAP Diversity Plus: MyoF Assay for Decorin Biomarker Activity (AID 2284265). Conditions: primary human lung fibroblasts. The method in brief: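 Compound is added to lung fibroblast cultures; cells incubate 24 h; decorin is then measured by ELISA; the response is analysed upward against DMSO controls.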

Read-out in the next assay: KRT18 (gene 3875)
Briefly: BSK_BF4T_Keratin818: BioMAP Diversity Plus: BF4T Assay for Keratin 818 Biomarker Activity (AID 2284266). The note with it: primary human bronchial epithelial cells with fibroblasts. A digest of the protocol:
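Co-culture of human bronchial epithelial cells and dermal fibroblasts, chemical exposure 24 h. Keratin 8/18 measured by ELISA; positive-direction fit vs DMSO. SRB total protein run in parallel cultures for cytotoxicity.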

Assay [13] can be described thus: BSK_MyoF_SRB: Viability Assessment in the BioMAP Diversity Plus: MyoF Assay (AID 2284267).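 Also: total protein by SRB absorbance in parallel cultures as cytotoxicity measure.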 The note with it: primary human lung fibroblasts. The method in brief: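 Read-out is SRB absorbance at 560 nm, reflecting total protein in parallel lung fibroblast cultures harvested 24 h after compound addition. Cells were TCA-fixed (10%) and stained with 0.1% SRB; activity is referenced to DMSO.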

Read-out in assay [14]: Matrix Metallopeptidase 1 (MMP1), MMP1 (gene 4312)
Briefly: BSK_MyoF_MMP1: BioMAP Diversity Plus: MyoF Assay for Matrix Metallopeptidase 1 (MMP1) Biomarker Activity (AID 2284268). The note with it: primary human lung fibroblasts. The method in brief: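 Lung fibroblast cultures were dosed with test chemicals and, after 24 h, MMP1 levels were measured by ELISA; responses were referenced to DMSO and analysed for increases.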

Read-out in assay [15]: TIMP metallopeptidase inhibitor 1 (TIMP1), TIMP1 (gene 7076)
Nature of the assay: BSK_MyoF_TIMP1: BioMAP Diversity Plus: MyoF Assay for TIMP metallopeptidase inhibitor 1 (TIMP1) Biomarker Activity (AID 2284269). The note with it: primary human lung fibroblasts. A digest of the protocol: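 ELISA read-out of TIMP-1 from primary human lung fibroblast cultures 24 h after compound dosing; gain of signal relative to DMSO vehicle baseline defines activity.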

Read-out in assay [16]: Interferon-inducible T-cell alpha chemoattractant (ITAC), CXCL11 (gene 6373)
Nature of the assay: BSK_hDFCGF_ITAC: BioMAP Diversity Plus: hDFCGF Assay for Interferon-inducible T-cell alpha chemoattractant (ITAC) Biomarker Activity (AID 2284251). The note with it: primary human foreskin fibroblasts. A digest of the protocol: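 Fibroblasts (human foreskin, primary) are treated with chemical, cultured 24 h, then assayed for I-TAC by ELISA. Overt toxicity is checked in parallel cultures by sulforhodamine B staining of total protein at the same time point.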

Usually AC50 stands for the midpoint of the concentration-response curve, whichever way the signal moves.

Values joined by “and” are separate entries in the source; they are usually repeats but may differ in a detail not shown here. Equal values may be shown once. A structure can be active in one record and inactive in another. Active and inactive are the calls of the source. The calls were made as follows: active = hit-call score of the fitted dose curve at least 0.9, where 1 is the maximum; inactive = score below 0.9.

For `NC(=O)C(F)(F)C(F)(F)C(F)(F)C(F)(F)C(F)(F)C(F)(F)C(F)(F)F`, the outcome in [1], in assay [2], in assay [3], in [4], in assay [5] and in assay [6] was inactive. The outcome was “inactive” in the assay with CD69, CD69 (gene 969); “inactive” in assay [7]; “inactive” in [8]; “inactive” in assay [9]; “inactive” in assay [10]; “inactive” with CD90, THY1 (gene 7070). For the same molecule, the outcome is “inactive” in assay [11]; “inactive” in assay [12]; “inactive” with Decorin, DCN (gene 1634); “inactive” with KRT18 (gene 3875); “inactive” in assay [13]; “inactive” in assay [14]. Further, the result in assay [15] was inactive. The AC50 with CD69, CD69 (gene 969) is 23.5 µM (active).
`NC(=O)C(F)(F)C(F)(F)C(F)(F)F`: the result in assay [1], in [16], in [2], in [3], in [4] and in assay [5] was inactive. In addition, the outcome in [6] was “inactive”; with CD69, CD69 (gene 969), “inactive”; in assay [7], “inactive”; in assay [8], “inactive”; in assay [9], “inactive”; in assay [10], “inactive”. Further, the outcome was “inactive” in the assay with CD90, THY1 (gene 7070); “inactive” in [11]; “inactive” in [12]; “inactive” in the assay with Decorin, DCN (gene 1634); “inactive” with KRT18 (gene 3875); “inactive” in assay [13]. Also, the outcome in [14] and in [15] was inactive.
In the case of `NS(=O)(=O)C(F)(F)C(F)(F)C(F)(F)C(F)(F)C(F)(F)C(F)(F)F`, the outcome in [1], in assay [2], in assay [3], in assay [4], in assay [5] and in assay [6] was inactive. Also, the outcome in assay [7] was “inactive”; in [8], “inactive”; in [9], “inactive”; in [10], “inactive”; with CD90, THY1 (gene 7070), “inactive”; in assay [11] it was “inactive”. Besides, the outcome is “inactive” in assay [12]; “inactive” with Decorin, DCN (gene 1634); “inactive” in the assay with KRT18 (gene 3875); “inactive” in [14]; “inactive” in assay [15]. In addition, the concentration at half-maximal activity (AC50) in [3] is 22.3 µM (active); with CD69, CD69 (gene 969), 21.7 µM (active) and 30 µM (active); in assay [8], 7.99 µM (active); with KRT18 (gene 3875), 30 µM (active); in assay [13], 13.4 µM (active) and 30 µM (active).
Consider `CCN(CCO)S(=O)(=O)C(F)(F)C(F)(F)C(F)(F)C(F)(F)C(F)(F)C(F)(F)C(F)(F)C(F)(F)F`, for which the outcome was “inactive” in assay [1]; “inactive” in [3]; “inactive” in [4]; “inactive” in assay [6]; “inactive” with CD69, CD69 (gene 969); “inactive” in [7]. The outcome in assay [8] was “inactive”; in assay [9], “inactive”; in assay [10], “inactive”; in the assay with CD90, THY1 (gene 7070) it was “inactive”; in assay [11] it was “inactive”; in assay [12], “inactive”. Further, the outcome was “inactive” with Decorin, DCN (gene 1634); “inactive” with KRT18 (gene 3875); “inactive” in assay [15]. Also, the AC50 is 17.7 µM (active) and 8.86 µM (active) in [2]; 5.61 µM (active) in assay [4]; 1.54 µM (active) and 12.7 µM (active) in [5]; 55.1 µM (active) in assay [6]; 6.74 µM (active) with CD69, CD69 (gene 969); 19.4 µM (active) with Decorin, DCN (gene 1634). The AC50 in assay [13] is 19.4 µM (active) and 23.3 µM (active); in [14], 7.69 µM (active) and 8.4 µM (active); in [15], 30 µM (active).

Source of the values: PubChem BioAssay (EPA / NIEHS).
